Source: the supplement of paper PMC11577813, “Eurasian spruce bark beetle detects lanierone using a highly expressed specialist odorant receptor, present in several functional sensillum types” (BMC Biology, 2024)
± gives the standard deviation of the averaged measurements.

Tests used:
[1] = tested on: (+)-isopinocamphone A-neuron OSN class; assay: net action potential response of A-neuron (blank-subtracted) (spikes/s (Hz)); higher = stronger excitation; conditions: 10 µg on filter paper; neuron: A neuron (large spike amplitude)
Summary of the method: (§1)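 Single sensillum recordings with tungsten electrodes were taken from one fixed antenna of live lab-reared adult Ips typographus, with each compound (10 μg in paraffin oil on filter paper in a pipette) given as a 0.5 s pulse at 0.3 L/min into a humidified, charcoal-filtered 1.8 L/min airstream. AutoSpike counts of A-neuron or B-neuron spikes in 0.5 s windows had the pre-stimulus count subtracted. Responses were then converted to spikes/s, blank-subtracted and averaged over 1–4 sensilla.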

[2] = tested on: (+)-trans-4-thujanol A-neuron OSN class; assay: as above; conditions: 10 µg on filter paper; neuron: A neuron (large spike amplitude)
Summary of the method: as §1

[3] = tested on: (5S,7S)-trans-conophthorin A-neuron OSN class; assay: as above; conditions: 10 µg on filter paper; neuron: A neuron (large spike amplitude)
Summary of the method: as §1

[4] = tested on: myrcene A-neuron OSN class; assay: as above; conditions: 10 µg on filter paper; neuron: A neuron (large spike amplitude)
Summary of the method: as §1

[5] = tested on: p-cymene A-neuron OSN class; assay: as above; conditions: 10 µg on filter paper; neuron: A neuron (large spike amplitude)
Summary of the method: as §1

[6] = tested on: lanierone-responsive B-neuron OSN class (ItypOR36); assay: net action potential response of lanierone B-neuron (blank-subtracted) (spikes/s (Hz)); higher = stronger excitation; conditions: 10 µg on filter paper, neuron: B neuron (small spike amplitude)
Summary of the method: as §1

[7] = tested on: ipsdienol A-neuron OSN class; assay: net action potential response of A-neuron (blank-subtracted) (spikes/s (Hz)); higher = stronger excitation; conditions: 10 µg on filter paper; neuron: A neuron (large spike amplitude)
Summary of the method: as §1

[8] = co-localized A-neuron class: (4S)-cis-verbenol
[9] = co-localized A-neuron class: (5S,7S)-trans-conophthorin
[10] = co-localized A-neuron class: (+)-isopinocamphone
[11] = co-localized A-neuron class: (+)-trans-4-thujanol
[12] = co-localized A-neuron class: ipsdienol
[13] = co-localized A-neuron class: myrcene
[14] = co-localized A-neuron class: p-cymene

Row | SMILES | net action potential response [1] | net action potential response [2] | net action potential response [3] | net action potential response [4] | net action potential response [5] | net action potential response [6, 8] | net action potential response [6, 9] | net action potential response [6, 10] | net action potential response [6, 11] | net action potential response [6, 12] | net action potential response [6, 13] | net action potential response [6, 14] | net action potential response [7]
1 | CC12CCC(CC1=O)C2(C)C (racemic) [(±)-Camphor] | 125 ± 40 | 2 ± 5.7 | 5.33 ± 7 | -6 | 6.67 ± 16 | -2.67 ± 3.1 | 0 | -6.67 ± 2.3 | -1.5 ± 1 | -2.67 ± 6.1 | -2 | 1 ± 1.4 | –
2 | CC(C)CCO [3-Methyl-1-butanol] | 2 ± 2 | 11 ± 11 | 3.33 ± 3.1 | -2 | 7.33 ± 6.1 | 3.33 ± 2.3 | 0.667 ± 6.1 | 1.33 ± 11 | -4 ± 2.3 | -4.67 ± 6.4 | -6 | -0.667 ± 2.3 | –
3 | CC1=CC(=O)[C@@H]2C[C@H]1C2(C)C [(-)-Verbenone] | 0.667 ± 1.1 | 1 ± 4.8 | -5 ± 4.8 | -6 | -0.667 ± 3.1 | 1.33 ± 6.4 | -0.667 ± 1.1 | -4.67 ± 6.1 | 4 ± 6.7 | 2 ± 4 | 6 | 2 ± 2 | –
4 | CCC/C=C/CO | -1.33 ± 4.2 | 0 ± 1.6 | -0.667 ± 6.4 | -2 | 1.33 ± 1.1 | 0.667 ± 6.4 | 4.67 ± 3.1 | -0.667 ± 6.1 | 4 ± 2.8 | 2 ± 5.3 | 2 | 2 ± 2.8 | -1.33 ± 1.1
5 | C=CC(=C)CC(O)C=C(C)C (racemic) [(±)-Ipsdienol] | -4.67 ± 1.1 | -1.5 ± 1.9 | -2.5 ± 1.9 | 40 | -1.33 ± 4.2 | 2.67 ± 15 | -0.5 ± 3.4 | -2.67 ± 4.2 | 0 ± 1.6 | -4.67 ± 10 | -4 | -0.667 ± 1.1 | –
6 | CC1=CCC(C(C)C)=CC1 [γ-Terpinene] | -0.667 ± 3.1 | -1 ± 4.2 | 3 ± 4.8 | 6 | 117 ± 49 | – | – | – | – | – | – | – | 2 ± 8.7
7 | CC1=CCC(=C(C)C)CC1 [Terpinolene] | 3.33 ± 5.8 | 0.5 ± 5.5 | 4 ± 6.9 | 2 | 20 ± 16 | – | – | – | – | – | – | – | 1.33 ± 1.1
8 | CCCCCC=O [Hexanal] | 4.67 ± 3.1 | 0.5 ± 4.4 | 2.67 ± 7.6 | 4 | 2 ± 3.5 | – | – | – | – | – | – | – | –
9 | CCc1ccc(O)c(OC)c1 [4-Ethylguaiacol] | -1.33 ± 2.3 | 1 ± 1.1 | 3.33 ± 4.2 | 4 | 0.667 ± 2.3 | 1.33 ± 3.1 | 0.667 ± 2.3 | 5.33 ± 1.1 | 4 ± 5.4 | -2 ± 5.3 | -8 | 0.667 ± 3.1 | –
10 | CC(=O)CC/C=C(\C)CCC=C(C)C [Geranylacetone] | 2 ± 2 | 1 ± 4.8 | 4.67 ± 7 | -2 | 3 ± 4.2 | – | – | – | – | – | – | – | –
11 | CC/C=C/CCO | 8.67 ± 14 | 27.5 ± 23 | -2 ± 2 | -4 | 0.667 ± 3.1 | – | – | – | – | – | – | – | 0.667 ± 3.1
12 | C=CCc1ccc(OC)c(OC)c1 [Eugenol methyl ether] | -0.667 ± 5.8 | 0 ± 1.6 | 4 ± 2.3 | 0 | 4.67 ± 5 | – | – | – | – | – | – | – | –
13 | C=C1CCC2CC1C2(C)C (stereo not drawn) [(-)-β-Pinene] | 8 ± 7.2 | 1 ± 1.1 | 2 ± 6 | 18 | 0.667 ± 4.6 | – | – | – | – | – | – | – | –
14 | CC(=O)OCCC(C)C [3-Methylbutyl acetate] | 4.67 ± 4.2 | 3.33 ± 3.1 | -2.67 ± 4.6 | 10 | 6.67 ± 5 | -8 ± 5.3 | 1.33 ± 2.3 | 3.33 ± 3.1 | 0 ± 5.3 | 2 | -6 | -2 ± 3.5 | –
15 | CC12CCC(CC1)C(C)(C)O2 [1,8-Cineole] | -2.67 ± 2.3 | 1 ± 3.8 | 2.67 ± 10 | 8 | 13.3 ± 11 | 4 ± 9.2 | -6.67 ± 6.1 | 0.667 ± 4.2 | -1 ± 2.6 | 0 ± 10 | -4 | 0 ± 5.3 | –
